A short description of the assay: qHTS to identify inhibitors of the type 1 interferon - major histocompatibility complex class I in skeletal muscle: Secondary screen by immunofluorescence. Further: nearly all actives have a fitted effect of over 70% in size. Conditions: C25cl48 myoblasts, IFN-b induced HLA-ABC immunofluorescence, 24 h; series mostly up to 49.8 µM. In a few lines: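 HLA-ABC immunofluorescence, with nuclear and cell-body stains, was quantified by laser scanning cytometry. Read-out followed 24 h of IFN-beta (4.0 ng/ml) stimulation of C25cl48 human myoblasts with compounds titrated 1:3 over 11 points from 50 uM, with ruxolitinib as inhibitor control.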

SMILES strings stand for the structures. Inconclusive results are not listed. Activity calls are given as the source filed them. The call rests on the fitted dose curve; in most records, active means well fitted inhibition curve with a large enough effect; inconclusive means small, poorly fitted or top-dose-only effect; inactive means no such curve, though single readings can be large or run the other way.

The record followed here is PubChem BioAssay AID1347414 (National Center for Advancing Translational Sciences (NCATS), 2020).
Potency means the concentration at half of the fitted maximal effect.

With `CS[C@H]1SC[C@@H]2C(=O)N(C)[C@H](C(C)C)C(=O)OC[C@H](NC(=O)c3cnc4ccccc4n3)C(=O)N[C@H](C)C(=O)N(C)[C@H]1C(=O)N(C)[C@H](C(C)C)C(=O)OC[C@H](NC(=O)c1cnc3ccccc3n1)C(=O)N[C@H](C)C(=O)N2C`, the Potency was 4.1 nM (active).

For the compound `Cc1cc(O)c(-c2ccc([C@@H](C)CN)cc2)c2c1[nH]c(=O)c1sccc12`, the Potency was 18.2 nM (active). In the case of `CCCC(=O)O[C@]1(C(=O)CO)CC[C@H]2[C@@H]3CCC4=CC(=O)CC[C@]4(C)[C@H]3[C@@H](O)C[C@@]21C`, the Potency result is “inactive”. With `CC(=O)c1ccc2c(c1)c1cc(C(C)=O)ccc1n2CCNC(C)C` the figure was 647 nM (active). Turning to `CC(C)c1nn(-c2c(Cl)cccc2Cl)c2nc(Cc3ccc(OCCO)cc3)[nH]c(=O)c12`, the Potency is 22.9 nM (active).

As for `CCN1CCN(Cc2ccc(NC(=O)Nc3ccc(Oc4cc(NC)ncn4)cc3)cc2C(F)(F)F)CC1`, the Potency was 1620 nM (active). `CCc1cc(C(N)=O)ccc1-n1nc(C(C)C)c2c(-n3cnc(-c4cnn(C)c4)c3)ccnc21`: the Potency is 258 nM (active).

Turning to `O=C1NCCc2[nH]c(-c3ccncc3)cc21`, the Potency is 2570 nM (active). With `O=[N+]([O-])c1ccc2c(c1)S(=O)(=O)C=C2`, the Potency was 1820 nM (active).

For the compound `C[C@H](NC(=O)/C(C#N)=C/c1cccc(Br)n1)c1ccccc1`, the Potency is 20500 nM (active). With `O=C(Nc1cn[nH]c1-c1nc2ccc(CN3CCOCC3)cc2[nH]1)NC1CC1` the figure was 2890 nM (active).

`CC(=O)c1cnc2ccc(-c3cc(Cl)c(O)c(Cl)c3)nc2c1NC1CCC(CN(C)C)CC1` (stereo unspecified): the Potency is 45.8 nM (active). The same measure for `O=C(/C=C/c1cccc(S(=O)(=O)Nc2ccccc2)c1)NO`: 514 nM (active); for `COC(=O)c1nc(Cl)c(Cl)nc1N`: 5760 nM (active). Regarding `Cc1ncsc1-c1ccc([C@H](C)NC(=O)[C@@H]2C[C@@H](O)CN2C(=O)[C@@H](NC(=O)COCCCOCCNC(=O)C[C@@H]2N=C(c3ccc(Cl)cc3)c3c(sc(C)c3C)-n3c(C)nnc32)C(C)(C)C)cc1`, the Potency is 145 nM (active). The same measure for `CC(=O)Nc1ccc([C@H](C)C(=O)Nc2ncc(C(C)C)s2)cc1`: 1620 nM (active); for `COc1ccc(-c2ccc3ncc4c(c3c2)n(-c2ccc(N3CCNCC3)c(C(F)(F)F)c2)c(=O)n4C)cn1`: 258 nM (active); for `Fc1cccc(-n2cnc3c(NCc4nc5c(F)c(F)ccc5[nH]4)nc(N4CCOCC4)nc32)c1`: 289 nM (active).

As for `COc1cccc2nc(-c3cccs3)nc(NN3C(=O)C=C(C)C3=O)c12`, the Potency was 1820 nM (active). Consider `CN1C/C=C/CCOc2cccc(c2)-c2ccnc(n2)Nc2cccc(c2)C1`, for which the Potency is 115 nM (active).

Consider `CO[C@H]1C(=O)[C@]2(C)[C@@H](OC)C[C@H]3OC[C@@]3(OC(C)=O)[C@H]2[C@H](OC(=O)c2ccccc2)[C@]2(O)C[C@H](OC(=O)[C@H](O)[C@@H](NC(=O)OC(C)(C)C)c3ccccc3)C(C)=C1C2(C)C`, for which the Potency entry was “inactive”. As to `CC(C)c1cc(CNc2nc(Nc3cc(C4CC4)[nH]n3)cc(N3CCN(C)CC3)n2)on1`, the Potency was 4580 nM (active). Turning to `CNC(=O)c1nn(C)c2c1C(C)(C)Cc1cnc(Nc3ccc(N4CCN(C)CC4)cc3)nc1-2`, the Potency is 5760 nM (active). The same measure for `COc1cccc2c1C(=O)c1c(O)c3c(c(O)c1C2=O)C[C@@](O)(C(=O)CO)C[C@@H]3O[C@H]1C[C@H](N)[C@@H](O)[C@H](C)O1`: 914 nM (active); for `CO[C@@H]1[C@@H](O)[C@H](O)[C@@H](n2c3c(Cl)cccc3c3c4c(c5c6cccc(Cl)c6[nH]c5c32)C(=O)NC4=O)O[C@H]1CO`: “inactive”. The same measure for `CC[C@@]1(O)C(=O)OCc2c1cc1n(c2=O)Cc2c-1nc1ccccc1c2/C=N/OC(C)(C)C`: 3240 nM (active); for `CN(C)C/C=C/C(=O)Nc1ccc(C(=O)N2CCC[C@@H](Nc3ncc(Cl)c(-c4c[nH]c5ccccc45)n3)C2)cc1`: 230 nM (active). For the compound `CCCCc1nc2cc(/C=C/C(=O)NO)ccc2n1CCN(CC)CC`, the Potency is 364 nM (active). As to `CN1CCN(Cc2ccc(NC(=O)Nc3ccc(Oc4cc(NC(=O)C5CC5)ncn4)cc3)cc2C(F)(F)F)CC1`, the Potency was 64.7 nM (active). Consider `CCc1c(O)cc(O)c(C(=O)c2ccc(OCCN3CCOCC3)c(OC)c2)c1CC(=O)N(CCOC)CCOC`, for which the Potency is 814 nM (active). With `CC(C)C[C@H](NC(=O)CNC(=O)c1cc(Cl)ccc1Cl)B1OC(=O)CC(CC(=O)O)(C(=O)O)O1` (stereo partly specified) the figure was 814 nM (active); with `CC(C)[C@H](C(=O)Nc1ccc(C(=O)NO)cc1)c1ccccc1`, 458 nM (active); with `CC(C)(C)CC(=O)OCC(=O)[C@@]1(O)CC[C@H]2[C@@H]3CCC4=CC(=O)C=C[C@]4(C)[C@H]3[C@@H](O)C[C@@]21C`, “inactive”.

As to `COC(=O)C[C@](O)(CCCC(C)(C)O)C(=O)O[C@@H]1C(OC)=C[C@]23CCCN2CCc2cc4c(cc2[C@H]13)OCO4`, the Potency was 28.9 nM (active). As to `Cc1ccc(NC(=O)NCc2ccc3c(c2)CN(C2CCC(=O)NC2=O)C3=O)cc1Cl` (stereo unspecified), the Potency was 8.1 nM (active). On to `COc1cc(C(=O)N2CCC(N3CCN(C)CC3)CC2)ccc1Nc1ncc2c(n1)N(C)c1ccccc1C(=O)N2C`, for which the Potency is 6470 nM (active).
